From PubChem BioAssay AID1159580 (chemical genetic matrix, 2015)
Screen size: about 5,500 compounds; about 2,000 (36%) were called active. Another 18% or so got no clear call; they are omitted. No stated cut-off is given here; in the data, active means normalized growth mostly below about 0.91 (no sharp cut-off); inconclusive means no clear call, values can overlap the other calls; inactive means mostly above about 0.92. Some of the results follow.

Experiment: chemical genetic growth profiling, strain panel (AID 1159580);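 further: tested at 20 µM; growth read once vehicle control cultures reached saturation at 30 °C; 1 = growth at the plate median or of vehicle wells; lower values mean less growth of the strain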
Conditions: growth OD

Measured: normalized growth

CCOC(=O)c1c(C)cc(O)c(C=O)c1O
inactive: S. cerevisiae deletion strains, locus YOL012C, strain htz1 0.305
active: S. cerevisiae deletion strains, locus YJR075W, strain HOC1, active compounds read low 0.272 | S. cerevisiae deletion strains, locus YKL009W, strain mrt4, active compounds read low 0.446 | S. cerevisiae deletion strains, locus YKL068W, active compounds read low 0.799 | S. cerevisiae deletion strains, locus YKL085W, strain MDH1 (second series), active compounds read low 0.528 | S. cerevisiae deletion strains, locus YKL085W, strain MDH1, active compounds read low 0.528 | S. cerevisiae deletion strains, locus YKL160W, strain elf1, active compounds read low 0.655 | S. cerevisiae deletion strains, locus YKL190W, strain CNB1, active compounds read low 0.108 | S. cerevisiae deletion strains, locus YKR001C, strain vps1, active compounds read low 0.103 | S. cerevisiae deletion strains, locus YKR026C, strain gcn3, active compounds read low 0.823 | S. cerevisiae deletion strains, locus YKR091W, strain srl3, active compounds read low 0.851 | S. cerevisiae deletion strains, locus YLL001W, strain dnm1, active compounds read low 0.568 | S. cerevisiae deletion strains, locus YLL026W, active compounds read low 0.706 | S. cerevisiae deletion strains, locus YLL041C, strain sdh2, active compounds read low 0.823 | S. cerevisiae deletion strains, locus YLR027C, strain aat2, active compounds read low 0.593 | S. cerevisiae deletion strains, locus YLR039C, strain RIC1, active compounds read low 0.0958 | S. cerevisiae deletion strains, locus YLR058C, strain SHM2, active compounds read low 0.202 | S. cerevisiae deletion strains, locus YLR102C, strain apc9, active compounds read low 0.221 | S. cerevisiae deletion strains, locus YLR113W, strain HOG1, active compounds read low 0.157 | S. cerevisiae deletion strains, locus YLR221C, strain rsa3, active compounds read low 0.499 | S. cerevisiae deletion strains, locus YLR258W, strain gsy2, active compounds read low 0.681 | S. cerevisiae deletion strains, locus YLR262C, strain YPT6 (second series), active compounds read low 0.153 | S. cerevisiae deletion strains, locus YLR262C, strain YPT6, active compounds read low 0.113 | S. cerevisiae deletion strains, locus YLR268W, strain sec22, active compounds read low 0.091 | S. cerevisiae deletion strains, locus YLR320W, strain mms22, active compounds read low 0.292 | S. cerevisiae deletion strains, locus YLR330W, strain CHS5, active compounds read low 0.176 | S. cerevisiae deletion strains, locus YLR342W, strain FKS1 (second series), active compounds read low 0.159 | S. cerevisiae deletion strains, locus YLR342W, strain FKS1, active compounds read low 0.586 | S. cerevisiae deletion strains, locus YLR357W, strain rsc2, active compounds read low 0.772 | S. cerevisiae deletion strains, locus YLR370C, strain arc18, active compounds read low 0.656 | S. cerevisiae deletion strains, locus YLR371W, strain rom2, active compounds read low 0.158 | S. cerevisiae deletion strains, locus YLR384C, strain iki3, active compounds read low 0.718 | S. cerevisiae deletion strains, locus YLR418C, strain cdc73, active compounds read low 0.13 | S. cerevisiae deletion strains, locus YML016C, strain PPZ1, active compounds read low 0.344 | S. cerevisiae deletion strains, locus YML032C, strain rad52, active compounds read low 0.137 | S. cerevisiae deletion strains, locus YML120C, strain ndi1, active compounds read low 0.652 | S. cerevisiae deletion strains, locus YML124C, strain tub3, active compounds read low 0.262 | S. cerevisiae deletion strains, locus YMR058W, strain fet3, active compounds read low 0.0978 | S. cerevisiae deletion strains, locus YMR078C, strain ctf18, active compounds read low 0.112 | S. cerevisiae deletion strains, locus YMR125W, strain sto1, active compounds read low 0.673 | S. cerevisiae deletion strains, locus YMR129W, active compounds read low 0.722 | S. cerevisiae deletion strains, locus YMR205C, strain PFK2, active compounds read low 0.47 | S. cerevisiae deletion strains, locus YMR223W, strain ubp8, active compounds read low 0.2 | S. cerevisiae deletion strains, locus YMR231W, strain pep5, active compounds read low 0.311 | S. cerevisiae deletion strains, locus YMR263W, strain SAP30, active compounds read low 0.353 | S. cerevisiae deletion strains, locus YMR307W, strain GAS1, active compounds read low 0.133 | S. cerevisiae deletion strains, locus YNL067W, strain RPL9B, active compounds read low 0.201 | S. cerevisiae deletion strains, locus YNL071W, strain lat1, active compounds read low 0.248 | S. cerevisiae deletion strains, locus YNL128W, strain TEP1, active compounds read low 0.237 | S. cerevisiae deletion strains, locus YNL153C, strain GIM3, active compounds read low 0.205 | S. cerevisiae deletion strains, locus YNL183C, strain NPR1, active compounds read low 0.0359 | S. cerevisiae deletion strains, locus YNL209W, strain ssb2, active compounds read low 0.392 | S. cerevisiae deletion strains, locus YNL233W, strain BNI4, active compounds read low 0.153 | S. cerevisiae deletion strains, locus YNL248C, strain rpa49, active compounds read low 0.635 | S. cerevisiae deletion strains, locus YNL250W, strain rad50, active compounds read low 0.514 | S. cerevisiae deletion strains, locus YNL271C, strain bni1, active compounds read low 0.347 | S. cerevisiae deletion strains, locus YNL298W, strain CLA4, active compounds read low 0.382 | S. cerevisiae deletion strains, locus YNL307C, strain MCK1, active compounds read low 0.0757 | S. cerevisiae deletion strains, locus YNL322C, strain KRE1 (second series), active compounds read low 0.797 | S. cerevisiae deletion strains, locus YNL322C, strain KRE1, active compounds read low 0.207 | S. cerevisiae deletion strains, locus YNR049C, strain mso1, active compounds read low 0.796 | S. cerevisiae deletion strains, locus YNR052C, strain pop2, active compounds read low 0.155 | S. cerevisiae deletion strains, locus YOL006C, strain TOP1, active compounds read low 0.137 | S. cerevisiae deletion strains, locus YOL147C, strain pex11, active compounds read low 0.0808 | S. cerevisiae deletion strains, locus YOR001W, strain rrp6, active compounds read low 0.604 | S. cerevisiae deletion strains, locus YOR061W, strain CKA2, active compounds read low 0.486 | S. cerevisiae deletion strains, locus YOR069W, strain VPS5, active compounds read low 0.255 | S. cerevisiae deletion strains, locus YOR070C, strain gyp1, active compounds read low 0.535 | S. cerevisiae deletion strains, locus YOR080W, strain dia2, active compounds read low 0.642 | S. cerevisiae deletion strains, locus YOR083W, strain WHI5, active compounds read low 0.674 | S. cerevisiae deletion strains, locus YOR106W, strain vam3, active compounds read low 0.358 | S. cerevisiae deletion strains, locus YOR136W, strain idh2, active compounds read low 0.267 | S. cerevisiae deletion strains, locus YOR144C, strain elg1, active compounds read low 0.136 | S. cerevisiae deletion strains, locus YOR184W, strain ser1, active compounds read low 0.0931 | S. cerevisiae deletion strains, locus YOR231W, strain MKK1, active compounds read low 0.142 | S. cerevisiae deletion strains, locus YOR265W, strain rbl2, active compounds read low 0.697 | S. cerevisiae deletion strains, locus YOR270C, strain vph1, active compounds read low 0.263 | S. cerevisiae deletion strains, locus YOR290C, strain snf2, active compounds read low 0.558 | S. cerevisiae deletion strains, locus YOR316C, strain cot1, active compounds read low 0.213 | S. cerevisiae deletion strains, locus YPL051W, strain arl3, active compounds read low 0.225 | S. cerevisiae deletion strains, locus YPL055C, strain LGE1, active compounds read low 0.171 | S. cerevisiae deletion strains, locus YPL078C, strain atp4, active compounds read low 0.558 | S. cerevisiae deletion strains, locus YPL106C, strain sse1, active compounds read low 0.708 | S. cerevisiae deletion strains, locus YPL240C, strain hsp82, active compounds read low 0.75 | S. cerevisiae deletion strains, locus YPL241C, strain CIN2, active compounds read low 0.224 | S. cerevisiae deletion strains, locus YPL256C, strain CLN2, active compounds read low 0.15 | S. cerevisiae deletion strains, locus YPR119W, strain clb2, active compounds read low 0.164 | S. cerevisiae deletion strains, locus YPR141C, strain kar3, active compounds read low 0.704 | S. cerevisiae deletion strains, locus YPR163C, strain tif3, active compounds read low 0.0943 | S. cerevisiae deletion strains, locus YPR167C, strain met16, active compounds read low 0.252 | S. cerevisiae deletion strains, strain wtn01, active compounds read low 0.166 | S. cerevisiae strains, strain wild type, active compounds read low 0.162
